Screening data: PubChem, National Center for Advancing Translational Sciences (NCATS)
Rows were chosen to be rich in hits. Some 2.7% of all compounds tested hit in one or more screens of this group.
mIDH1 inhibitor: inhibitors of human mutant IDH1 R132H; O75874; IDH1-R132H enzyme, NADPH consumption, diaphorase/resazurin fluorescence; Potency, µM (doses to about 76.6 µM), most hits filed as inhibitors; actives 0.093% (n = 390,000); AID 602179; further: nearly all actives have a fitted effect of over 65% in size
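IDH1-R132H (0.5 ug/mL dispensed) in pH 7.5 Tris buffer was preincubated 30 min with compound, then given a substrate mix of 0.016 mM NADPH and 2 mM alpha-KG for 80 min at room temperature; remaining NADPH was read by diaphorase/resazurin fluorescence.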
GLP1R ag: activates the human GLP-1 receptor. Potency, µM (titrated, usually from 45.6 µM), actives largely listed as activators. actives 0.007% (n = 380,000). HEK293 GLP-1R CRE-luciferase, luminescence, 4-6 h; cells express a hypersensitive GLP-1R form. P43220
Target sequence (P43220 whole entry, looked up): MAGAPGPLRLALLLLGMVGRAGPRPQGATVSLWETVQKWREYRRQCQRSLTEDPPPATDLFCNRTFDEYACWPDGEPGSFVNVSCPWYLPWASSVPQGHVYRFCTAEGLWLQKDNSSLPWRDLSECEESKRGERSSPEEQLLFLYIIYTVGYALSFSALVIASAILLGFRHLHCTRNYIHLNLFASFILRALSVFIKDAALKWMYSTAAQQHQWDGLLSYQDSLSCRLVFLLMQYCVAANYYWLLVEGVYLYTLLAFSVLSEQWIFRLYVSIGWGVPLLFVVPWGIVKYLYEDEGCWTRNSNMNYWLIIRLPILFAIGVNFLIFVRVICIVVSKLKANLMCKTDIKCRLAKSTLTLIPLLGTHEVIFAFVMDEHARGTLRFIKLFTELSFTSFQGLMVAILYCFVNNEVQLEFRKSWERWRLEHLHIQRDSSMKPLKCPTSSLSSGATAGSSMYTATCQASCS
TrxR1 substrate: substrates of rat thioredoxin reductase 1; purified TrxR1 substrate turnover, NADPH consumption readout; Potency, µM (series often up to 114 µM); actives 0.01% (n = 390,000); O89049; further: nearly all actives have a fitted effect of over 50% in size
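Rat TrxR1, dispensed at 90 nM, was prereduced with 400 uM NADPH (final) for 5 min at ~22 deg C, then incubated with compound 15 min before 400 uM selenite. A first-read NADPH fluorescence drop versus no-compound background flagged substrates.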
GLP1R inv ag: inverse agonists of human GLP-1 receptor; AID 624417; Potency, µM (top dose mostly 38.3 µM), usual class: inhibitors; actives 1.6% (n = 410,000); P43220; HEK293 GLP-1R CRE-luciferase, luminescence, 24 h; GLP-1R form is constitutively active; further: nearly all actives have a fitted effect of over 55% in size
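Inverse agonism was detected as reduced cAMP-driven luciferase luminescence after 24 h compound treatment. The cells were HEK293 clones expressing constitutively active human GLP-1R with the reporter. Reporter-only and GPR119 cell lines served as counterscreen controls.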
GLP1R cytotox: cytotoxicity in counter-screen for GLP-1R inverse agonists. HEK293 cAMP-luciferase reporter cells, luminescence, 24 h. Potency, µM (titrated, usually from 38.3 µM), most hits filed as inhibitors. actives 0.13% (n = 410,000);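 further: loss of luciferase light is scored as toxicity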
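Cells in DMEM/10% Nu serum/1% pen-strep, 1536-well format. Pre-incubated 12 h, dosed with 23 nL compound, incubated a further 24 h. Luciferase detection, 12 min at room temp, luminescence.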
rTrxR1 inhibitor: inhibitors of rat thioredoxin reductase 1 | actives 1% (n = 390,000) | recombinant rTrxR1, NADPH fluorescence consumption, selenite substrate | O89049 | Potency, µM (highest dose often 114 µM), most hits filed as inhibitors; further: nearly all actives have a fitted effect of over 65% in size
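Rat TrxR1 (90 nM in the dispensed reagent) was pre-reduced with 400 uM NADPH for 5 min at room temperature, then incubated with compound for 15 min. After 400 uM selenite was added, NADPH fluorescence (Ex 340/Em 450 nm) was followed for 8 min.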
A number is an active result; 0 = inactive; ? = inconclusive; - = no result given; [ ] = remark or other dose. The call rests on the fitted dose curve; in most records, active means well fitted curve in the direction sought with a large enough effect; inconclusive means small, poorly fitted or top-dose-only effect, or another doubt; inactive means no such curve, though single readings can be large; an effect the other way counts as inactive or inconclusive.

SMILES	mIDH1 inhibitor	GLP1R ag	TrxR1 substrate	GLP1R inv ag	GLP1R cytotox	rTrxR1 inhibitor
COc1ccccc1CNC(=O)CN1N=C(c2ccccc2)CCC1=O	0	-	0	0	0	0
COC(=O)C(NC(=O)COc1ccccc1)(Nc1nc2c(s1)CCCC2)C(F)(F)F (configuration not stated)	0	0	0	0	0	32µM
Cc1nn(Cc2ccc(Cl)cc2Cl)c(C)c1NC(=O)NC12CC3CC(CC(C3)C1)C2	0	0	0	5.01µM	0	0
O=C(O)c1ccc(-c2nc(-c3ccc(Cl)cc3Cl)cs2)cc1	0	0	0	0	0	0
COc1cc(Cl)c(C)cc1NC(=O)c1cc2c(Cl)nc3ccc(C)cc3c2s1	0	-	0	0	0	0
Cc1cccc(NC(=O)C(=O)NCC(c2cccnc2)N2CCN(Cc3ccccc3)CC2)c1 (configuration not stated)	0	-	0	0	0	0
O=C(Oc1cccc(/C=N/Nc2nc(Nc3ccccc3)nc(N3CCOCC3)n2)c1)c1ccco1	0	0	0	1.8µM	0	0
NC(=S)NN=C1CCC(C2CCCCC2)CC1 (configuration not stated)	0	0	0[11.4 µM]	2.2µM	?	0[11.4 µM]
COc1cc(-c2ccno2)ccc1S(=O)(=O)N1CCN(c2ccc(F)cc2)CC1	0	-	0	0	0	0
O=C(NCCCN1CCOCC1)c1ccc(Sc2ccc(Br)cc2)c([N+](=O)[O-])c1	0	0	0	0	0	0
CN1CCN(c2ccc3sc(-n4ccc5ccccc54)nc3c2)CC1	0	0	-	6.31µM	0	-
NC(C(=O)O)C(O)c1ccc(O)c(O)c1 (configuration not stated)	-	0	-	-	-	-
CCOc1ccc(-c2nnc(-c3ccccc3)o2)cc1	0	0	0	5µM	0	0
O=C(O)COc1ccccc1C(Nc1ccccn1)c1cc(Cl)c2cccnc2c1O (configuration not stated)	0	0	0[11.4 µM]	0	0	?
CNC1CCc2cc(OC)c(OC)c(OC)c2-c2ccc(OC)c(=O)cc21 (configuration not stated)	-	0	-	-	-	-
COc1ccc(C2=Nc3ccccc3N(C(=O)c3ccc(C(F)(F)F)cc3)C2C(=O)NCc2ccccc2)cc1 (configuration not stated)	-	-	-	6.31µM	0	-
CCCCOC(=O)c1ccc(-n2nnc3c(sc4nc(C)cc(C)c43)c2=O)cc1	0	-	0	0	0	0
CN(CC(=O)NCCc1ccc(F)cc1)Cc1ccc(Br)cc1	0	0	0	10µM	0	0
Cc1ccc(-c2nnc(N3CCN(C(=O)COc4ccccc4)CC3)c3ccccc23)cc1	0	0	0	0	?	0
COC(=O)[C@H](CC(C)C)NS(=O)(=O)NC(=O)OC(C)(C)C	-	-	0	-	-	0
O=C1Nc2cc(S(=O)(=O)N3CCCC3)ccc2N2CCCC12 (configuration not stated)	0	0	0	0	0	50µM
COc1ccc(NC(=O)CSc2nc(-c3ccc(OC)c(OC)c3)[nH]c2-c2ccc(C)cc2)cc1	0	-	0	?	0	0
CN(c1ccccc1)S(=O)(=O)c1cccc(C(=O)NCCc2c[nH]c3ccccc23)c1	0	0	0	8.9µM	0	0
CCOc1ccc(NC(=S)N(Cc2ccc(Cl)cc2)Cc2ccco2)cc1	0	0	0	11µM	0	0
CCOc1ccc(Nc2nc3ccccc3n3c(CC)nnc23)cc1	0	-	0	0	0	0
SMILES	mIDH1 inhibitor	GLP1R ag	TrxR1 substrate	GLP1R inv ag	GLP1R cytotox	rTrxR1 inhibitor
Cc1ccccc1Cn1c(=O)c2c(nc3n2CCCN3Cc2ccccc2)n(C)c1=O	0	0	0	3.2µM	0	0
COc1cc(NC(=O)c2cc(C)nc3c2c(C)nn3-c2ccccc2Cl)cc(OC)c1	0	0	0	13µM	0	0
COc1ccc(CCn2c(C)cc(C(=O)CCl)c2C)cc1OC	0	0	0	0	0	?
COc1cccc2sc(N(Cc3cccnc3)C(=O)C3CCCCC3)nc12	0	-	0	?	0	0
CS(=O)(=O)N1CCN(c2ccc([N+](=O)[O-])cc2C(F)(F)F)CC1	0	0	0	0	0	0
CN(C)CCCNC(=O)c1cc2sc3ccccc3c2s1	0	0	0	3.98µM	?	0
Cc1ccc(NC(=O)C2Cc3ccccc3CN2C(=O)c2ccco2)cc1S(=O)(=O)N(C)C (configuration not stated)	0	0	0	0	0	?
O=C(O)c1cccc(NC(=S)NC(NC(=O)c2cccc([N+](=O)[O-])c2)C(Cl)(Cl)Cl)c1 (configuration not stated)	0	0	0	0	0	0
CCN(CCCN(C)C)c1ccc(/C=C/c2ccnc3ccccc23)cc1	-	-	0	-	-	?
C/C(=N\NC(=S)Nc1ccc(C)cc1)c1cccc(N)c1	0	0	0	?	4.5µM	0
COc1ccc(C(=O)N(Cc2ccccc2)Cc2ccc(OC)c(COc3ccc(NC(C)=O)cc3)c2)cc1	-	-	0	-	-	0
C=CCC1(CC=C)CCCN1C(=O)c1cc(COc2cccc(C(F)(F)F)c2)on1	0	0	0	10µM	0	0
Cc1cc(C(=O)Nc2ccc3c(c2)OCO3)no1	0	0	0	?	0	0
CCn1cc(C(=O)NCCN(CC(C)C)CC(C)C)c(=O)c2cc(S(=O)(=O)N3CCOCC3)ccc21	0	0	0	7.9µM	0	0
Cc1ccccc1-c1nc(CN2CCN(C(=O)c3ccco3)CC2)c(C)o1	0	0	0	0	0	56µM
CCOC(=O)c1cc(-c2ccc(OC)cc2)n(CCC(=O)Nc2ccccc2OC)c1C	0	-	0	?	0	0
COc1ccc(SC[C@H](Cc2ccccc2)N2CC[C@@H](C)CCC2=O)cc1	0	0	0	?	0	0
COc1ccc(S(=O)(=O)N(CCc2ccccc2)CC(=O)Nc2cccc(OC)c2)cc1	0	-	0	?	0	0
COc1ccc(Br)cc1C1NC(c2ccc3c(c2)OCO3)=CC(c2cc(Cl)ccc2O)N1 (configuration not stated)	-	-	0	-	-	?
O=C(c1ccc(OC2CCN(CCc3ccccc3)CC2)cc1)N1CCCC(CCCO)C1 (configuration not stated)	0	0	0	11µM	0	0
O=C(CCl)N(CCCNC(=O)C(F)(F)F)c1ccc([N+](=O)[O-])cc1	0	0	0	?	0	?
O=C(c1ccc(Cl)c(Cl)c1)N1CCN(c2ccccn2)CC1	0	0	0	0	0	0
COc1ccc(CC(=O)Nc2ccc3nc(Nc4cccc(Cl)c4)cc(C)c3c2)cc1OC	0	0	0	?	0	0
CC(C)(C)c1ccc(C(=O)NCCc2csc3nc(-c4ccccc4F)nn23)cc1	0	-	0	?	0	0
